Unmarked numbers belong to inactive results. Inconclusive results are not listed. Activity calls are given as the source filed them. Unless noted, the call rests on the fitted dose curve; in most records, active means well fitted curve in the direction sought with a large enough effect in the repeat runs; inconclusive means weak or mixed curves; inactive means no such curve, though single readings can be large; an effect the other way counts as inactive or inconclusive.

Assay [1] concerns the target Progesterone receptor (Homo sapiens) (UniProt P06401). Put plainly: qHTS assay to identify small molecule agonists of the progesterone receptor (PR) signaling pathway (AID 1346784; calls by dose curve; further: on the % scale 0 is the no-effect control and ±100 the full control effect; nearly all actives have a fitted effect of over 30% in size). In short, it runs like this:
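Agonist mode, quantitative HTS format in a HEK 293T line expressing a UAS-controlled beta-lactamase reporter; 16 hr compound exposure at 37C in 2% charcoal-stripped FBS, then LiveBLAzer B/G FRET fluorescence.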
For orientation: Quantitative high-throughput screening tests each substance at several concentrations.

Assay [2] can be described thus: qHTS assay to identify small molecule antagonists of the progesterone receptor (PR) signaling pathway - cell viability counter screen (AID 1346798). Further: nearly all actives have a fitted effect of over 50% in size. Further: potency means the concentration at half of the fitted maximal effect. The procedure, abridged: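 Same-well multiplex: after 16 hr at 37C with compound and R5020 stimulation, HEK293T cells carrying a UAS-bla reporter received LiveBLAzer substrate (2 hr RT), then CellTiter-Glo (30 min RT) for luminescent viability.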

The nature of assay [3]: qHTS assay to identify small molecule agonists of the progesterone receptor (PR) signaling pathway - cell viability counter screen (AID 1346799; calls by dose curve; further: on the % scale 0 is the no-effect control and ±100 the full control effect; nearly all actives have a fitted effect of over 45% in size). The procedure, abridged:
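Counter screen for cytotoxicity: compound-treated PR-UAS-bla HEK293T cells (16 hr, 37C, 5% CO2) were assayed with CellTiter-Glo, luminescence measured after 30 min at room temperature.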

Assay [4] in a line: qHTS assay to identify small molecule antagonists of the TGF-beta/Smad signaling pathway - cell viability counter screen (AID 1346824). Further: on the % scale 0 is the no-effect control and ±100 the full control effect; nearly all actives have a fitted effect of over 50% in size. In short, it runs like this:
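Cytotoxicity counter-screen run in the same wells as the beta-lactamase Smad reporter read: CellTiter-Glo luminescence after 30 min at room temperature. HEK 293T SBE-bla cells had 5 hr compound exposure at 37 C with TGF-beta1 (0.25 ng/mL stock).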

Assay [5] in a line: qHTS assay to identify small molecule agonists of the TGF-beta/Smad signaling pathway - cell viability counter screen (AID 1346829). Further: top concentration of the series differs between compounds; on the % scale 0 is the no-effect control and ±100 the full control effect; nearly all actives have a fitted effect of over 45% in size. The procedure, abridged: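 Tox21 qHTS format: SBE-bla HEK 293T cells treated with DMSO-dissolved compounds for 5 hr; CellTiter-Glo luminescence after 30 min at room temperature.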
Assay [6] can be described thus: qHTS assay to identify small molecule agonists of the TGF-beta/Smad signaling pathway (AID 1346859; active means well fitted activation curve with a large enough effect in the signal ratio in the repeat runs, not every such curve was filed as active; the % refers to the signal ratio; further: series mostly up to about 77 µM; on the % scale 0 is the no-effect control and ±100 the full control effect). The procedure, abridged:
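Smad-responsive beta-lactamase reporter cells (HEK 293T) received compounds from DMSO stocks after overnight attachment, were incubated 5 hr, then treated 2 hr with FRET substrate before dual-emission fluorescence measurement (405 nm excitation).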

The target of assay [7] is Thyrotropin-releasing hormone receptor (Homo sapiens) (UniProt P34981). Nature of the assay: qHTS assay to identify small molecule antagonists of the thyrotropin-releasing hormone receptor (TRHR) signaling pathway (AID 1346877; active means well fitted inhibition curve with a large enough effect in the repeat runs, not every such curve was filed as active; further: series mostly up to about 51 µM; on the % scale 0 is the no-effect control and ±100 the full control effect). The procedure, abridged: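 Intracellular calcium fluorescence, read kinetically every second over 3 min, reports TRH-evoked signalling in HEK293 cells carrying TRHR. Test compounds were added 5 min ahead of a 1 nM TRH challenge.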

The target is the same in assay [8]. Put plainly: qHTS assay to identify small molecule agonists of the thyrotropin-releasing hormone receptor (TRHR) signaling pathway (AID 1346891; calls by dose curve;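 further: HEK293 cells expressing TRHR with calcium dye readout; series mostly up to about 58 µM; on the % scale 0 is the no-effect control and ±100 the full control effect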). In short, it runs like this:
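Agonist-mode calcium mobilisation screen: TRHR-transfected HEK293 cells cultured overnight (18 h), dye-loaded for 2 h at 37 °C, exposed to compounds, and monitored by fluorescence for 3 min.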

The nature of assay [9]: Human pregnane X receptor (PXR) small molecule agonists, qHTS cell viability counter screen (AID 1346977). Further: nearly all actives have a fitted effect of over 50% in size. Further: potency means the concentration at half of the fitted maximal effect. In short, it runs like this: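 Measures live-cell protease fluorescence (CellTiter-Fluor) in PXR-Luc HepG2 cells treated 24hr with compounds at 37C. Cells had 5hr to attach before pin transfer of DMSO solutions.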
A short description of assay [10]: Caspase-3/7 induction in HepG2 cells by small molecules, qHTS assay (AID 1346978). Further: nearly all actives have a fitted effect of over 15% in size. Further: potency means the concentration at half of the fitted maximal effect. On caspase activation: on the % scale 0 is the no-effect control and ±100 the full control effect. The procedure, abridged: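 Caspase-3/7 induction was measured by Caspase-Glo 3/7 luminescence (30 min, room temperature) after a 17 hr compound exposure of wild-type HepG2 cells seeded at 2,000 per well and pre-incubated 5 hr.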
Assay [11] in a line: Caspase-3/7 induction in CHO-K1 cells by small molecules, qHTS assay (AID 1346980). Further: on the % scale 0 is the no-effect control and ±100 the full control effect; nearly all actives have a fitted effect of over 15% in size. The procedure, abridged: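 Luminescent Caspase-Glo 3/7 read (30min, room temperature) quantified apoptosis induction. Cells were wild-type CHO-K1, treated with compound for 17hr at 37 C and 5% CO2.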
In assay [12] the target is Nuclear receptor subfamily 1 group I member 2 (Homo sapiens) (UniProt O75469). Put plainly: Human pregnane X receptor (PXR) small molecule agonists, qHTS assay (AID 1346982). Further: nearly all actives have a fitted effect of over 35% in size. Further: potency means the concentration at half of the fitted maximal effect. The procedure, abridged:
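Luciferase signal from ONE-Glo (30 min, room temperature) measured activation of hPXR-driven CYP3A4 reporter expression in PXR-Luc HepG2 cells treated with compounds for 24 hr at 37 C.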

Assay [13] shares this target. Put plainly: CYP3A4 induction through human pregnane X receptor (PXR) by small molecules, qHTS assay (AID 1346984). Further: nearly all actives have a fitted effect of over 40% in size. Further: potency means the concentration at half of the fitted maximal effect. In short, it runs like this:
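Luminescence readout: luciferase signal after One-Glo (30 min, room temperature), following 3 h at 37C with 3uM final Luciferin-IPA P450 substrate. Cells were DPX-2 (HepG2, PXR/CYP3A4-luc co-transfected) dosed for 24 h.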

For assay [14], the target named is Progesterone receptor (Homo sapiens) (UniProt P06401). Put plainly: qHTS assay to identify small molecule antagonists of the progesterone receptor (PR) signaling pathway (AID 1346795; active means well fitted inhibition curve with a large enough effect in the signal ratio in the repeat runs, not every such curve was filed as active; the % refers to the signal ratio; further: potency means the concentration at half of the fitted maximal effect). In short, it runs like this: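 HEK293T PR-UAS-bla reporter cells in charcoal-stripped serum (2%) received compound after a 6 hr settling period, followed by R5020 agonist at 1 nM final; 16 hr incubation preceded the FRET substrate step and fluorescence measurement.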

Assay [15] can be described thus: Caspase-3/7 induction in CHO-K1 cells by small molecules, qHTS cell viability counter screen (AID 1346979). Further: nearly all actives have a fitted effect of over 35% in size. Further: potency means the concentration at half of the fitted maximal effect. In short, it runs like this: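 In the same wells as the caspase read, viability of compound-treated wild-type CHO-K1 cells was assessed using CellTiter-Fluor, added after 16hr at 37C and measured by fluorescence following 1hr further incubation.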
Assay [16] is described as follows: Caspase-3/7 induction in HepG2 cells by small molecules, qHTS cell viability counter screen (AID 1346981). Further: nearly all actives have a fitted effect of over 30% in size. Further: potency means the concentration at half of the fitted maximal effect. The procedure, abridged: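 HepG2, WT, 2,000 cells/well; 5 hr pre-incubation 37 C/5% CO2; compound pin-transferred from DMSO; 16 hr exposure; CellTiter-Fluor, 1 hr; fluorescence read.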
For assay [17], the target named is Nuclear receptor subfamily 1 group I member 2 (Rattus norvegicus) (UniProt Q9R1A7). Put plainly: Rat pregnane X receptor (rPXR) activation by small molecules, qHTS assay (AID 1346983). Further: nearly all actives have a fitted effect of over 20% in size. Further: potency means the concentration at half of the fitted maximal effect. The conditions noted are these: rPXR luciferase reporter cells, One-Glo luminescence, 24 h; max activation: hits give high values. In short, it runs like this:
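Luminescent readout (One-Glo luciferase, 30 min room temperature) followed 24 hr compound treatment at 37 C of rPXR cells plated 2,000 per well and preincubated 5hr; qHTS format with compounds delivered in DMSO.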

The target in assay [18] is Cytochrome P450 2D6 (Homo sapiens) (UniProt P10635). Nature of the assay: Cytochrome P450 Family 2 Subfamily D Member 6 (CYP2D6) small molecule antagonists: luciferase reporter qHTS assay (AID 1671196). Further: nearly all actives have a fitted effect of over 50% in size. Further: potency means the concentration at half of the fitted maximal effect. The procedure, abridged: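 Read-out is luminescence from luciferin formed by CYP2D6 turnover of a proluciferin substrate, recorded as relative luminescence units. Reactions ran 1 h at room temperature after NADPH regeneration solution was added.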
(Reporter assays use an easily measured gene product as a stand-in for the process of interest.)

Assay [19] addresses Nuclear receptor subfamily 1 group I member 2 (Homo sapiens) (UniProt O75469). Nature of the assay: Human pregnane X receptor (PXR) activation by small molecules, qHTS assay (AID 1346985). Further: potency means the concentration at half of the fitted maximal effect; nearly all actives have a fitted effect of over 40% in size. The procedure, abridged:
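DPX-2 cells (HepG2 co-transfected with a PXR response element and a CYP3A4-promoter luciferase construct) were seeded at 2,000 per well, rested 5 hr at 37C, then exposed to DMSO-dissolved compounds for 24 hr. Activation was read as luciferase luminescence.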

Sequence of Thyrotropin-releasing hormone receptor (Homo sapiens) (P34981 whole entry, looked up): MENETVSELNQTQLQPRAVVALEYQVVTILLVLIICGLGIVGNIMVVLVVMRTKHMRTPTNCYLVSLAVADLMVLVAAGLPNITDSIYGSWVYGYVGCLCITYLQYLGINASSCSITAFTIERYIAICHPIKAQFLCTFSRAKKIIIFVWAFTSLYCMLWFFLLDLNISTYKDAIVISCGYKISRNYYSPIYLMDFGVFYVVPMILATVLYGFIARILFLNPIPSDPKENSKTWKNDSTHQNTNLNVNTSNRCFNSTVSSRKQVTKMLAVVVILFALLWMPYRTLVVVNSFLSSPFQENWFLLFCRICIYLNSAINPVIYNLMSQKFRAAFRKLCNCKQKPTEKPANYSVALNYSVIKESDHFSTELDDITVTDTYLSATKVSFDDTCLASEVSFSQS
Sequence of Nuclear receptor subfamily 1 group I member 2 (Homo sapiens) (O75469 whole entry, looked up): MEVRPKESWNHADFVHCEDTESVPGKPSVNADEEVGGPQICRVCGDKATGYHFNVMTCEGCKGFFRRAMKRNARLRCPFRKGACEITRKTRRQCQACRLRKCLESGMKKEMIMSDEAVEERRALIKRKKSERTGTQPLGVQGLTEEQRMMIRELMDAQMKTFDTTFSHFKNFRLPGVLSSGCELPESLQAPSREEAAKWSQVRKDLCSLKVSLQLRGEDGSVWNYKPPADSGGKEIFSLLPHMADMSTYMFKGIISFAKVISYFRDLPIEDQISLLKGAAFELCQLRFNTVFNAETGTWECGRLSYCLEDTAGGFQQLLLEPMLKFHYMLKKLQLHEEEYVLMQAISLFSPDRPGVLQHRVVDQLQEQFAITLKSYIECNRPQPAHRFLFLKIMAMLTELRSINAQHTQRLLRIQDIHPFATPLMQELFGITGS
Sequence of Progesterone receptor (Homo sapiens) (P06401 whole entry, looked up): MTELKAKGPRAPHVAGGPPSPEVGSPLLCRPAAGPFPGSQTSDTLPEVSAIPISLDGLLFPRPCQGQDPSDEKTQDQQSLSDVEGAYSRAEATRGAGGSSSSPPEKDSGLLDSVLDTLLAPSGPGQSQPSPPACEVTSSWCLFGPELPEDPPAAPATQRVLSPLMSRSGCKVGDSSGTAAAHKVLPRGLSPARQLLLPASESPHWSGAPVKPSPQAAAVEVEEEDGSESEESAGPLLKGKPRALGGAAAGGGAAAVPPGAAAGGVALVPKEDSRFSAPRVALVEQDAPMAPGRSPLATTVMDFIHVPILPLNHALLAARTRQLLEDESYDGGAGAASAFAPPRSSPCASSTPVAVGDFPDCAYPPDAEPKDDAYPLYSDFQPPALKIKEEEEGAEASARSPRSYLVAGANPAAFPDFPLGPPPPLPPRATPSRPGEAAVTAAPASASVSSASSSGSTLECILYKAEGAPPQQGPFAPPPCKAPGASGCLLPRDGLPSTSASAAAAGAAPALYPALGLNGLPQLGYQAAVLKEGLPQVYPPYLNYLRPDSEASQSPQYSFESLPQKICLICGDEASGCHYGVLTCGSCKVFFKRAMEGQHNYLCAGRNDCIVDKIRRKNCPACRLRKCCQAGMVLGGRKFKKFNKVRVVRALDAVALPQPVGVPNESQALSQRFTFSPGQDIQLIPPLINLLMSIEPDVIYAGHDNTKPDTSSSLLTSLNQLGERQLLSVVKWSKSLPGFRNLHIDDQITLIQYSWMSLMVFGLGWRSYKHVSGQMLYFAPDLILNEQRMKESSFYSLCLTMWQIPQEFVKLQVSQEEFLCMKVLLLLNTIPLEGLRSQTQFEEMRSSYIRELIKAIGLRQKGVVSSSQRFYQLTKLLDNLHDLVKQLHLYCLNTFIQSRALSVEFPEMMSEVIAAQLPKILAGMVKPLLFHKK
Sequence of Cytochrome P450 2D6 (Homo sapiens) (P10635 whole entry, looked up): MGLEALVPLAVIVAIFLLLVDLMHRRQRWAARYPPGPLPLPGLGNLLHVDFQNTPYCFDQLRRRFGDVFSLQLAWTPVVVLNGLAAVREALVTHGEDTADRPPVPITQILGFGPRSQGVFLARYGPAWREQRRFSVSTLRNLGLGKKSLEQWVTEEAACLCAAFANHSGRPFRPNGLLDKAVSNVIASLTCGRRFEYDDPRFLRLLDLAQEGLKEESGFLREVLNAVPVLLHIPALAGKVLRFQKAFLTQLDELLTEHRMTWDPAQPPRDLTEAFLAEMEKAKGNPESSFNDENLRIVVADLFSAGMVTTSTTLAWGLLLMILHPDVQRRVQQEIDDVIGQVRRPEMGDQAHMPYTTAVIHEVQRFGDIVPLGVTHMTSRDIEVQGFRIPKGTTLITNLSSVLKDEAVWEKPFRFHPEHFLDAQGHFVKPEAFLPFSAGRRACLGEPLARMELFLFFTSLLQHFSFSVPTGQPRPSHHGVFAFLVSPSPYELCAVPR
Sequence of Nuclear receptor subfamily 1 group I member 2 (Rattus norvegicus) (Q9R1A7 whole entry, looked up): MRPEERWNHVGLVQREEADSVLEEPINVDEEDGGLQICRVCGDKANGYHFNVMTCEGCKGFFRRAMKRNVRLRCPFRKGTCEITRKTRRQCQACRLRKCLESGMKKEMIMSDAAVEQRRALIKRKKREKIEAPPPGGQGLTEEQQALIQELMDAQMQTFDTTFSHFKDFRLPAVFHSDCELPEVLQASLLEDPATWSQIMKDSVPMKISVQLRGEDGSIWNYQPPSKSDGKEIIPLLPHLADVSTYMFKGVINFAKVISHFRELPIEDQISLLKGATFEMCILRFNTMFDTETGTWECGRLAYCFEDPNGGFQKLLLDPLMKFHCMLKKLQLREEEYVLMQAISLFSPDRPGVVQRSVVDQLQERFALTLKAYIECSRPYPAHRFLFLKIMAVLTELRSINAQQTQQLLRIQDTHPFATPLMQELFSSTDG

On to `CCCCCCNC(=O)n1cc(F)c(=O)[nH]c1=O`, for which the Potency entry in assay [1], in assay [2], in [3], in [4], in [5] and in assay [6] was “inactive” throughout. In addition, the Potency result in assay [8], in assay [9], in assay [10] and in assay [11] was “inactive” each time. For the same molecule, the result in assay [7] was inactive. The Potency in [12] was 15 µM (active); in [13] it was 0.794 µM (active).

Regarding `Cc1ccc2c(Br)cc(Br)c(O)c2n1`, the Potency is 18.8 µM (active) in assay [14], 21.1 µM (active) in [15] and 11.9 µM (active) in assay [12]. For the same molecule, the Potency entry in assay [4], in assay [5], in [6], in assay [8], in assay [9] and in assay [10] was “inactive” throughout. Besides, the Potency entry in assay [11], in assay [16], in assay [13] and in assay [18] was “inactive” each time. Further, in assay [7], the result was inactive. Besides, in assay [17], the max activation was -3.38%.

On to `Cc1cc(=O)c2c(O)c3c(O)cc(=O)c4c3c3c(cc(O)c1c23)C(C)(C)C=4O`, for which the values for the activation in assay [1] and in assay [8] were -2.51% [at 19 µM] and 12.7% [at 11.8 µM], respectively. The activity, negative = inhibition in [7] is 1.99% [at 10.5 µM]. Moreover, the Potency is 0.73 µM (active) in [9] and 2.59 µM (active) in [15]. The caspase activation in assay [10] is -2.97% [at 19 µM].

Regarding `Cc1cc(O)ccc1O`, the Potency result in [4], in assay [5], in assay [6], in [8], in assay [9] and in assay [10] was “inactive” each time. For the same molecule, the call in assay [7] was inactive. Besides, the Potency in assay [15] is 31 µM (active).

For the molecule `Oc1cccc(Nc2ccccc2)c1`, the Potency entry in assay [1], in assay [4], in assay [5], in [8], in assay [9] and in [10] was “inactive” throughout. The Potency entry in assay [15], in assay [11] and in assay [16] was “inactive” each time. The Potency in assay [14] is 20.2 µM (active). In assay [7], the result was inactive.

Take `CCOc1ccc(Cc2nccc3cc(OCC)c(OCC)cc23)cc1OCC`: the Potency result in assay [1], in assay [4], in [5], in [10] and in assay [11] was “inactive” throughout. Besides, the Potency in assay [14] is 16.8 µM (active); in [2], 18.8 µM (active); in [9], 26.6 µM (active); in assay [15] it was 11.9 µM (active); in assay [16], 29.8 µM (active); in [12] it was 3.35 µM (active).

Regarding `c1ccc2sc(SN(C3CCCCC3)C3CCCCC3)nc2c1`, the Potency entry in [1], in assay [2], in [3], in assay [4], in [5] and in [9] was “inactive” each time. Moreover, the Potency result in [10], in assay [15] and in assay [16] was “inactive” each time. For the same molecule, the Potency was 17 µM (active) in assay [12] and 1.25 µM (active) in assay [18].

For the molecule `O=[N+]([O-])c1ccc(O/N=C/c2cc(Br)c(O)c(Br)c2)c([N+](=O)[O-])c1`, the Potency entry in assay [4], in assay [5], in [10] and in assay [18] was “inactive” throughout. The figures for the Potency in assay [9], in assay [15] and in assay [16] were 30.5 µM (active), 15.3 µM (active) and 27.2 µM (active), respectively.

For `CCCC(C(=O)OCCN(CC)CC)(c1ccccc1)c1ccccc1`, the Potency result in [1], in assay [2], in assay [4], in [5], in assay [6] and in assay [8] was “inactive” each time. Also, the Potency result in [10] and in assay [11] was “inactive” throughout. Further, the outcome in assay [7] was inactive. For the same molecule, the Potency was 26.6 µM (active) in assay [9]; 10.6 µM (active) in [12]; 22.4 µM (active) in assay [17]; 10 µM (active) in assay [13]; 15.8 µM (active) in assay [19]; 0.275 µM (active) in assay [18].

On to `Oc1c(I)cc(I)c2cccnc12`, for which the Potency entry in [1], in assay [2], in assay [4], in [5], in assay [6] and in [8] was “inactive” in each case. Further, the Potency result in assay [9], in assay [10], in assay [11], in [16] and in assay [18] was “inactive” throughout. The Potency in assay [14] was 7.5 µM (active). The molecule was called inactive in assay [7].

Consider `COc1cc(Nc2c(C#N)cnc3cc(OCCCN4CCN(C)CC4)c(OC)cc23)c(Cl)cc1Cl`, for which the Potency result in [1], in [2], in assay [4], in [5], in [6] and in assay [11] was “inactive” in each case. Moreover, the Potency entry in assay [18] is “inactive”. Also, the Potency in [14] was 11.9 µM (active); in assay [9] it was 11.9 µM (active); in assay [10], 11.9 µM (active); in assay [15], 29.8 µM (active); in assay [16], 13.3 µM (active).

Turning to `OC1(c2ccccc2)CCNCC1`, the Potency entry in [2], in [3], in assay [4], in assay [5], in [6] and in assay [8] was “inactive” each time. Also, the Potency entry in assay [9], in assay [10], in assay [15], in [11], in assay [16] and in assay [12] was “inactive” throughout. For the same molecule, in assay [7], the molecule was classed as inactive.

Values taken from PubChem BioAssay (Tox21).
